Records with an inconclusive call do not appear. The source made the active and inactive calls. Unless noted, calls follow the shape of the full dose curve.

Experiment [1] concerns the target Glucocorticoid receptor (Homo sapiens) (UniProt P04150). The experiment is described as follows: qHTS assay for small molecule agonists of glucocorticoid receptor signaling (AID 588532; active = well fitted curve in the direction sought with a large enough effect in the signal ratio, with a control signal flat; the % refers to the signal ratio;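 also: 100% = dexamethasone at 0.1 µM and 0% = DMSO only wells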). The following applies: HeLa MMTV-bla, beta-lactamase ratio, agonist, 18 h; stronger effect = higher value; percent of dexamethasone control, DMSO zero. In outline:
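Stimulation of a glucocorticoid response element-driven beta-lactamase gene was measured in HeLa cells. Responses were scaled between DMSO basal and 0.1 uM dexamethasone, then fitted for half-maximal stimulation.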

The target is the same in experiment [2]. The experiment is described as follows: qHTS assay for small molecule antagonists of glucocorticoid receptor signaling (AID 588533; active = well fitted inhibition curve with a large enough effect in the signal ratio, with a control signal flat, not every such curve was filed as active; the % refers to the signal ratio;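 also: cells stimulated with 2 nM dexamethasone as agonist; % is scaled to controls: 0 for no effect and ±100 for the full control effect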). The conditions noted are these: HeLa MMTV-bla, GRE beta-lactamase ratio, antagonist mode, 18 h; series mostly up to 76.8 µM. In outline:
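Antagonist-mode qHTS: compound titrations added to GRE-bla HeLa cells, then dexamethasone 2 nM final; 18 h, 37 C. CCF4 FRET fluorescence normalized to dexamethasone and DMSO; IC50 from Hill fit.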
For orientation: Quantitative high-throughput screening tests each substance at several concentrations.

The target in experiment [3] is Peroxisome proliferator-activated receptor gamma (Homo sapiens) (UniProt P37231). The experiment is described as follows: qHTS assay for small molecule agonists of peroxisome proliferator-activated receptor gamma signaling (AID 588536; active = well fitted curve in the direction sought with a large enough effect in the signal ratio, with a control signal flat, not every such curve was filed as active; the % refers to the signal ratio;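 also: 0% = DMSO basal wells and 100% = rosiglitazone at 2 µM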). The conditions noted are these: HEK293 PPARg-UAS-bla, beta-lactamase ratio, 16 h, percent of rosiglitazone response, DMSO as zero; series mostly up to 76.7 µM. In outline: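 Ratiometric blue/green fluorescence (405 nm excitation; 460 and 530 nm emission) from CCF4-loaded HEK293 reporter cells serves as signal. Exposure to test compounds lasts 16 h at 37 C in medium containing 1% charcoal/dextran-treated serum.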

For experiment [4] the target is unchanged. The experiment can be described thus: qHTS assay for small molecule antagonists of peroxisome proliferator-activated receptor gamma signaling (AID 588537; active = well fitted inhibition curve with a large enough effect in the signal ratio, with a control signal flat, not every such curve was filed as active; the % refers to the signal ratio;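 also: reporter cells co-stimulated with 50 nM rosiglitazone agonist during compound treatment; % of control where 0% means no effect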). The conditions noted are these: HEK293 PPARg-UAS-bla, beta-lactamase ratio, antagonist mode; series mostly up to 76.8 µM. In outline: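 PPAR-gamma-UAS-bla HEK293 cells (3000/well, 1% charcoal/dextran-stripped FBS) were preincubated 6-6.5 h at 37 C, given titrated compounds, then stimulated with 50 nM rosiglitazone for 16 h. Beta-lactamase activity was read with CCF4 dye; IC50 came from Hill fits.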

The target in experiment [5] is Vitamin D3 receptor (Homo sapiens) (UniProt P11473). The experiment is described as follows: qHTS assay for small molecule antagonists of vitamin D receptor signaling (AID 588541).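 Also: receptor activated by calcitriol during compound treatment; % is scaled to controls: 0 for no effect and ±100 for the full control effect.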 The conditions noted are these: HEK293T VDR-UAS-bla, beta-lactamase ratio, antagonist mode; series mostly up to 76.7 µM. In outline:
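VDR-UAS-bla HEK293T cells (2000/well, 2% charcoal-stripped FBS) were treated with titrated compounds plus 1-alpha,25-dihydroxyvitamin D3 (50 nM or 3 nM final) for 16 h at 37 C. CCF4 beta-lactamase fluorescence was read; Hill fits gave IC50.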

Experiment [6] shares this target. The experiment is described as follows: qHTS assay for small molecule agonists of vitamin D receptor signaling (AID 588543).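 Also: 0% = DMSO basal and 100% = reference agonist control.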 The following applies: HEK293T VDR-UAS-bla, beta-lactamase ratio, 16 h; series mostly up to 76.8 µM. In outline: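 Measured: β-lactamase reporter activity (CCF4, 405 nm excitation, 460/530 nm emission) in HEK293T VDR-UAS-bla cells after 16 h compound exposure at 37 °C. Normalization against 50 nM 1α,25-dihydroxyvitamin D3 and DMSO; Hill-fit EC50.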

Experiment [7] is described as follows: qHTS assay for small molecule agonists of retinoid X receptor alpha signaling (AID 588544).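 As to activation: 0% = DMSO basal wells and 100% = reference agonist.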 The following applies: HEK293T RXRa-UAS-bla, beta-lactamase reporter, 18 h; 530 nm emission.
Experiment [8] addresses Retinoic acid receptor RXR-alpha (Homo sapiens) (UniProt P19793). The description is as above. The conditions noted are these: HEK293T RXRa-UAS-bla, beta-lactamase reporter, 18 h; series mostly up to 76.7 µM.
The target in experiment [9] is Thyroid hormone receptor beta (Homo sapiens) (UniProt P10828). The experiment can be described thus: qHTS assay for small molecule agonists of thyroid hormone receptor beta signaling (AID 588545).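 Also: 0% = DMSO only and 100% = 10 nM T3.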 The conditions noted are these: TR-UAS-bla GripTite HEK 293, beta-lactamase ratio, agonist mode, 18 h, percent of T3 response, DMSO as zero; series mostly up to 76.7 µM. In outline: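 TR-UAS-bla GripTite HEK 293 cells (2500/well, medium with 2% charcoal/dextran FBS) were treated in agonist mode for 18 h at 37 C, titrated. Beta-lactamase was read by CCF4 ratio after 2 h; normalized to 10 nM T3 (100%) and DMSO, Hill-fitted for EC50 and efficacy.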

Experiment [10] is described as follows: qHTS assay for small molecule antagonists of retinoid X receptor alpha signaling (AID 588546; active = well fitted inhibition curve with a large enough effect in the signal ratio, with a control signal flat, not every such curve was filed as active; the % refers to the signal ratio;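 also: cells stimulated with 9-cis-retinoic acid as agonist; % is scaled to controls: 0 for no effect and ±100 for the full control effect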). The conditions noted are these: HEK293T RXRa-UAS-bla, beta-lactamase ratio, antagonist mode; measured here: W530 green channel, cytotoxicity proxy. In outline: (§1)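 Beta-lactamase reporter inhibition, read as CCF4 fluorescence ratio (ex 405, em 460/530 nm) after 2 h at RT. HEK293T UAS-bla cells, 2500/well, were stimulated with 9-cis-RA at 500 or 100 nM final alongside test compound for 18 h at 37 C.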

Experiment [11] deals with Retinoic acid receptor RXR-alpha (Homo sapiens) (UniProt P19793). The experiment is described as above. The following applies: HEK293T RXRa-UAS-bla, beta-lactamase ratio, antagonist mode. In outline:
as §1

In experiment [12] the target is Thyroid hormone receptor beta (Homo sapiens) (UniProt P10828). The experiment is described as follows: qHTS assay for small molecule antagonists of thyroid hormone receptor beta signaling (AID 588547; active = well fitted inhibition curve with a large enough effect in the signal ratio, with a control signal flat, not every such curve was filed as active; the % refers to the signal ratio;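 also: cells stimulated with 0.4 nM T3 agonist during compound exposure; % is scaled to controls: 0 for no effect and ±100 for the full control effect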). The conditions noted are these: TR-UAS-bla HEK293, beta-lactamase ratio, antagonist mode, 18 h. In outline: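 TR-UAS-bla GripTite HEK293 cells in 2% charcoal/dextran FBS medium were preincubated 4 h at 37 C, given compound (0.59 nM to 92 uM) plus 0.4 nM T3 (final) for 18 h, then CCF4 for 2 h at RT; Hill fit gave IC50.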

Experiment [13] deals with Voltage-gated inwardly rectifying potassium channel KCNH2 (Homo sapiens) (UniProt Q12809). The experiment can be described thus: qHTS Assay for Small Molecule Inhibitors of the Human hERG Channel Activity (AID 588834; active = well fitted inhibition curve with a large enough effect;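 also: top concentration of the series differs between compounds; % is scaled to controls: 0 for no effect and ±100 for the full control effect; lower thallium flux fluorescence means stronger hERG block; nearly all actives have a fitted effect of over 50% in size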). The conditions noted are these: U2OS BacMam hERG, FluxOR thallium flux fluorescence; series mostly up to 92.2 µM. In outline:
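Blockade is seen as reduced FluxOR thallium-flux fluorescence in U2OS cells expressing hERG from a BacMam construct, in Opti-MEM with 2% FCS. Concentration-response data fitted to the Hill equation for AC50.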

The nature of experiment [14]: qHTS assay for small molecule agonists of the antioxidant response element (ARE) signaling pathway (AID 651741; active = well fitted activation curve with a large enough effect in the signal ratio; the % refers to the signal ratio; also: % of control where 0% means no effect). The conditions noted are these: HepG2 ARE-bla reporter, beta-lactamase FRET ratio, 16 h; series mostly up to 96 µM. In outline: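 ARE-bla HepG2 cells (beta-lactamase reporter under ARE control) were plated at 2,000 cells/well, preincubated 5 h at 37 C/5% CO2, then treated with DMSO-dissolved compounds for 16 h at 37 C; LiveBLAzer B/G FRET substrate added, fluorescence read after 2 h at room temperature.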

Experiment [15] is described as follows: qHTS assay for small molecule activators of the nuclear factor-kappa B (NF-kB) signaling pathway (AID 651749; active = well fitted activation curve with a large enough effect in the signal ratio; the % refers to the signal ratio; also: % of control where 0% means no effect). The conditions noted are these: NF-kB-bla ME-180 cells, beta-lactamase FRET ratio, 16 h; stronger effect = higher value. In outline: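 ME-180 cells stably carrying a beta-lactamase reporter under an NF-kB response element were exposed to compound or DMSO vehicle for 16 hr at 37C, 5% CO2. Pathway activation was read by FRET, since reporter expression disrupts FRET.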

Experiment [16] in a line: qHTS assay for small molecule antagonists of peroxisome proliferator-activated receptor delta signaling (AID 588535; active = well fitted inhibition curve with a large enough effect in the signal ratio, with a control signal flat, not every such curve was filed as active; the % refers to the signal ratio;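 as to max response: cells co-treated with a PPAR-delta agonist as stimulator during compound exposure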). The conditions noted are these: HEK293T PPARd-UAS-bla, beta-lactamase FRET ratio, 18 h; 460 nm channel. In outline: (§2)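 GeneBLAzer PPAR-delta-UAS-bla HEK293T cells in medium with 2% charcoal/dextran FBS were preincubated 5 hrs at 37 C, then given compounds, incubated 18 hrs at 37 C, and read by CCF4 beta-lactamase fluorescence; IC50 from Hill fits.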

The target in experiment [17] is Peroxisome proliferator-activated receptor delta (Homo sapiens) (UniProt Q03181). Described as above. The following applies: HEK293T PPARd-UAS-bla, beta-lactamase FRET ratio, 18 h; series mostly up to 76.7 µM. In outline:
as §2

A short description of experiment [18]: qHTS assay for small molecule activators of the p53 signaling pathway (AID 651743; active = well fitted activation curve with a large enough effect in the signal ratio, not every such curve was filed as active; the % refers to the signal ratio; also: % of control where 0% means no effect). The following applies: HCT-116 p53RE-bla, beta-lactamase FRET ratio, 16 h; stronger effect = higher value. In outline: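 p53RE-bla HCT-116 cells with a stably integrated beta-lactamase reporter under p53 response elements were plated, rested 5 hours at 37 C/5% CO2, then exposed to compounds in DMSO for 16 hours at 37 C. LiveBLAzer B/G FRET substrate was read after 2 hours at room temperature.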

Chain of Glucocorticoid receptor (Homo sapiens) (P04150 whole entry, looked up): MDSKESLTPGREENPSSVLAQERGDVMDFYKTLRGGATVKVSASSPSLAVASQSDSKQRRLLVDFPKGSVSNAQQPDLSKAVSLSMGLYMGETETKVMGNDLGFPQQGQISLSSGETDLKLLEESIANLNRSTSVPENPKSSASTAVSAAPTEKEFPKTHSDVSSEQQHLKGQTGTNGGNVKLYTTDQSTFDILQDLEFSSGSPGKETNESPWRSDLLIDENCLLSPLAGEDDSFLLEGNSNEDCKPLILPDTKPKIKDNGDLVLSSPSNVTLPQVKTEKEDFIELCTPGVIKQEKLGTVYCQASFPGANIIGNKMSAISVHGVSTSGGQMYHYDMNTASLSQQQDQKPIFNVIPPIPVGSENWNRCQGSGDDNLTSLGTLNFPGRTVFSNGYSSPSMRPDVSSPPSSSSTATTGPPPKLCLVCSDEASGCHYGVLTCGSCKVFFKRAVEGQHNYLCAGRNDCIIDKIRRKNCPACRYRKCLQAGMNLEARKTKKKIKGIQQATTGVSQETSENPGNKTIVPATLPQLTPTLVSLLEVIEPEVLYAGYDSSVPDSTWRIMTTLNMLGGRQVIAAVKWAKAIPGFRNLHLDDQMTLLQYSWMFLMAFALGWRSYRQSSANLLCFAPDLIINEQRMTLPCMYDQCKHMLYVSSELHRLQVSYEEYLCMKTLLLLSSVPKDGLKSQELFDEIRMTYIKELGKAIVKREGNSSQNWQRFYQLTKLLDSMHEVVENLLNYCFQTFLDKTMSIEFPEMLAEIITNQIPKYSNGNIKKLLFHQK
Chain of Vitamin D3 receptor (Homo sapiens) (P11473 whole entry, looked up): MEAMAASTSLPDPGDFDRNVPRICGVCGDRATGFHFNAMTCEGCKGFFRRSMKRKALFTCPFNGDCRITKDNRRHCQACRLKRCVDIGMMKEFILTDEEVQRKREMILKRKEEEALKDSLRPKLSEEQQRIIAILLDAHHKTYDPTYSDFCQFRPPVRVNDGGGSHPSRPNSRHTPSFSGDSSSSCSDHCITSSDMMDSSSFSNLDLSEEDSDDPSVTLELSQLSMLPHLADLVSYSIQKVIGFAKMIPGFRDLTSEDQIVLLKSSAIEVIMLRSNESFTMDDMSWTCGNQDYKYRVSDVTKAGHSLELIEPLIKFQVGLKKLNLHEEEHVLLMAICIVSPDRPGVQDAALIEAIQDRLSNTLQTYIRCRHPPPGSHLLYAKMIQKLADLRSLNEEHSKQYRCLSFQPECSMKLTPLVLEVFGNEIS
Chain of Peroxisome proliferator-activated receptor gamma (Homo sapiens) (P37231 whole entry, looked up): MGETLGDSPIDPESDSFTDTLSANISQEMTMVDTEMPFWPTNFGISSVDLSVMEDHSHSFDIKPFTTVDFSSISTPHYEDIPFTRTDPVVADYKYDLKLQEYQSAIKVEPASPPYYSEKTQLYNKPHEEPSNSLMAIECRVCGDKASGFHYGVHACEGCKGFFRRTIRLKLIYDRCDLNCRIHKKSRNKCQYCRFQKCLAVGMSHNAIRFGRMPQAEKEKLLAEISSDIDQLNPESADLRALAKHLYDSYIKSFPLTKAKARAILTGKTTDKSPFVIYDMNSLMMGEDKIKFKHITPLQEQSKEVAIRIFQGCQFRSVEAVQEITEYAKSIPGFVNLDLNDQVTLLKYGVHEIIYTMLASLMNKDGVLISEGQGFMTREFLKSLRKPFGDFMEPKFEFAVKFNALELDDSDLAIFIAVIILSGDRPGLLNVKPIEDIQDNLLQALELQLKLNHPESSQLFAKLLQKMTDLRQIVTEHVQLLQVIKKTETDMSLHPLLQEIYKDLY
Chain of Retinoic acid receptor RXR-alpha (Homo sapiens) (P19793 whole entry, looked up): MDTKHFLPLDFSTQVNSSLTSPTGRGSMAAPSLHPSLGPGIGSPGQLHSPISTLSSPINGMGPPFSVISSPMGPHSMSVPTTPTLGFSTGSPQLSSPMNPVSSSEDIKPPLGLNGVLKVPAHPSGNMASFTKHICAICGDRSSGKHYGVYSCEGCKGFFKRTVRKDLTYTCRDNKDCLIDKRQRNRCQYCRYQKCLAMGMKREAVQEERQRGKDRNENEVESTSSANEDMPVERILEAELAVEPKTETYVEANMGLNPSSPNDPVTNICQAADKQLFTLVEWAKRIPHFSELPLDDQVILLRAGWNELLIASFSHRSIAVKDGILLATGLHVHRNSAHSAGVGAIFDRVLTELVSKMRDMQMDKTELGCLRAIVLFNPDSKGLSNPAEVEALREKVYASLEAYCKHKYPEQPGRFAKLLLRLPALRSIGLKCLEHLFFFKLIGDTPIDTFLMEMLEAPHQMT
Chain of Voltage-gated inwardly rectifying potassium channel KCNH2 (Homo sapiens) (Q12809 whole entry, looked up): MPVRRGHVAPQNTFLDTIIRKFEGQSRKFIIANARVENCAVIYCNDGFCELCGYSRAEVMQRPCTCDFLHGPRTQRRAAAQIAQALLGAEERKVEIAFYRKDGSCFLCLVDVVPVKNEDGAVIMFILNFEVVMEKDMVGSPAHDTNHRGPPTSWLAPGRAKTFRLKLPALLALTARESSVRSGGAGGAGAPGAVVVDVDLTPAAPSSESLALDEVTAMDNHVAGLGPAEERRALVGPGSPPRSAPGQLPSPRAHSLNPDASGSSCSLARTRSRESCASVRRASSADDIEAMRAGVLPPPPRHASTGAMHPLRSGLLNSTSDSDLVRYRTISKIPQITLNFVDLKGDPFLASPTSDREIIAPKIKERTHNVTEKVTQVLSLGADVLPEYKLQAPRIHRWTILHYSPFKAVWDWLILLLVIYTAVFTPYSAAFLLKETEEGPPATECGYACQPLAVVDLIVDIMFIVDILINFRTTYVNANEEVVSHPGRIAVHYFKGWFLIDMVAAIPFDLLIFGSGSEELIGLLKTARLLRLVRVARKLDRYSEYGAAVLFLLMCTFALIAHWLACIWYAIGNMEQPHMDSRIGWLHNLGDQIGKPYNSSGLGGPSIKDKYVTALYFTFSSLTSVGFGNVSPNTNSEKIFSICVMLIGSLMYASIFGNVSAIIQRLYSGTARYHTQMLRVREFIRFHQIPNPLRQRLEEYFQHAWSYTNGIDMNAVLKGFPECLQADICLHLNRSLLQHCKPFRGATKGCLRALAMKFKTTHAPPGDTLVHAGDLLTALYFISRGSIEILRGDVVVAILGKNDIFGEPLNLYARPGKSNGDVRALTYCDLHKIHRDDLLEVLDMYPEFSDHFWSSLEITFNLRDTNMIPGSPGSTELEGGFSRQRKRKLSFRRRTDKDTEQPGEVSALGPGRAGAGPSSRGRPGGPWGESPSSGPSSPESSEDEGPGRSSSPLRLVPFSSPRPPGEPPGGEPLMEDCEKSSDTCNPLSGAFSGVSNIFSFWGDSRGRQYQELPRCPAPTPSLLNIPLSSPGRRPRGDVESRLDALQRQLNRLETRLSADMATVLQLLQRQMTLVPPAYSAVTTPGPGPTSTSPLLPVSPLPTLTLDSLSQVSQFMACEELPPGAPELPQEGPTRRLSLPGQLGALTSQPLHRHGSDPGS
Chain of Thyroid hormone receptor beta (Homo sapiens) (P10828 whole entry, looked up): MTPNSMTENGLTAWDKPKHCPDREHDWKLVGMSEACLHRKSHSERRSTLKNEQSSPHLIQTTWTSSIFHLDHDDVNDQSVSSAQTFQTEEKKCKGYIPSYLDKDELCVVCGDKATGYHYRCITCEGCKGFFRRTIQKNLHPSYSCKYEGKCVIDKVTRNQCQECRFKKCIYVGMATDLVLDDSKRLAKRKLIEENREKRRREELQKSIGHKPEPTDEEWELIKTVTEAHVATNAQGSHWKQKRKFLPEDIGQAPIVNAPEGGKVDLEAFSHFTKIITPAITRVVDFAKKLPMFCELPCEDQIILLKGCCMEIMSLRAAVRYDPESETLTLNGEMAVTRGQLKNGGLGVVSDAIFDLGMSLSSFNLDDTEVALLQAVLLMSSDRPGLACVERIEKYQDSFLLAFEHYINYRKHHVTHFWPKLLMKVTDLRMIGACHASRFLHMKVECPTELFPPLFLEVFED
Chain of Peroxisome proliferator-activated receptor delta (Homo sapiens) (Q03181 whole entry, looked up): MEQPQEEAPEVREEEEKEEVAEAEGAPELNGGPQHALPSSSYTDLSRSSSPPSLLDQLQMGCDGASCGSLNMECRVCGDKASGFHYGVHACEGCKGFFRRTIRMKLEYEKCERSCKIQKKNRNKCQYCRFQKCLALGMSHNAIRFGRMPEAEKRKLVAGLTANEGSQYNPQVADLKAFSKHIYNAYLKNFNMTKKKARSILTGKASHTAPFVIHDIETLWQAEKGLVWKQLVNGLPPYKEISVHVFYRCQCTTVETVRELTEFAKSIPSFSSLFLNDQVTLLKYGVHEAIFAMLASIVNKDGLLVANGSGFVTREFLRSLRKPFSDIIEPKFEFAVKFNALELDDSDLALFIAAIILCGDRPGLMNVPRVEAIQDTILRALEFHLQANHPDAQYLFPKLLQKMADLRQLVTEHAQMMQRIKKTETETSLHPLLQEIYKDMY

Regarding `OC1CCCC1`, the activation in experiment [1] is 0.774% (inactive); in experiment [15], 1.54% (inactive). The result in [2], in [3], in [4], in experiment [5], in experiment [6] and in experiment [8] was inactive. In experiment [9], the outcome was inactive. In addition, the values for the max response in experiment [7], in [10] and in experiment [11] were -0.127%, -8.22% and 5.18% (inactive), respectively. In addition, the activity change % (negative = inhibition) in experiment [12] is 8.64% (inactive). Further, the Potency entry in [13] and in experiment [14] was “inactive” in each case.
For the compound `FC(F)(F)c1ccccc1Cl`, the activation in experiment [1] was 6.11% (inactive); in experiment [18], 1.57% (inactive); in experiment [15], -0.494% (inactive). The max response in [16] is 25.6%; in experiment [7], -12.9%; in experiment [10], -4.91%; in experiment [11] it was -5% (inactive). Besides, the Potency result in experiment [17], in experiment [13] and in [14] was “inactive” throughout. For the same compound, the result in [3], in experiment [4], in experiment [5], in [6], in experiment [8] and in experiment [9] was inactive.
On to `NC(=O)CCCCC(N)=O`, for which the figures for the activation in experiment [1], in [18] and in experiment [15] were -2.82% (inactive), -2.38% (inactive) and 1.81% (inactive), respectively. Also, the result in experiment [2], in experiment [3], in [4] and in [8] was inactive. Further, the max response in experiment [7] was -19.9%; in [10], -2.99%; in experiment [11], 6.15% (inactive). For the same compound, the Potency result in experiment [13] is “inactive”.
For `Cc1cc(C2(c3cc(C)c(O)cc3C)OS(=O)(=O)c3ccccc32)c(C)cc1O`, the activation in experiment [1] was 3.46% (inactive); in experiment [18], -5.82% (inactive). In addition, the result in experiment [2], in experiment [3], in [8] and in experiment [9] was inactive. The max response in experiment [7] was -3.17%; in [10] it was -12.4%; in experiment [11] it was 0.408% (inactive). The activity change % (negative = inhibition) in experiment [12] is -15% (inactive). For the same compound, in experiment [13], the Potency entry is “inactive”.
`CSc1ccc(C=O)cc1`: the activation in experiment [1] is -2.41% (inactive); in [15], 0.0922% (inactive). Besides, the result in experiment [2], in experiment [3], in [5], in experiment [6], in experiment [8] and in experiment [9] was inactive. The max response in experiment [7] was -15.5%; in [10] it was -1.24%; in experiment [11], 1.67% (inactive). Besides, the activity change % (negative = inhibition) in experiment [12] is 3.08% (inactive). In addition, the Potency result in experiment [13] was “inactive”.
As to `C1CCCC1`, the activation is 2.06% (inactive) in experiment [1] and -0.131% (inactive) in [18]. Moreover, the result in experiment [2], in [3], in experiment [4], in [5], in experiment [6] and in [8] was inactive. Moreover, the outcome in experiment [9] was inactive. Further, the values for the max response in [7], in experiment [10] and in experiment [11] were -15.2%, -15.6% and -5.52% (inactive), respectively. The activity change % (negative = inhibition) in experiment [12] is -1.41% (inactive). Moreover, the Potency entry in experiment [13] and in [14] was “inactive” throughout.
As to `CC(C)N=C=NC(C)C`, the activation in experiment [1] was 4.13% (inactive); in experiment [18], 1.3% (inactive); in experiment [15], -0.231% (inactive). Also, the outcome in experiment [2], in experiment [3], in experiment [4], in experiment [6], in experiment [8] and in experiment [9] was inactive. In addition, the max response in experiment [7] is -13.3%; in experiment [10], 10.7%; in [11], 7.57% (inactive). The activity change % (negative = inhibition) in experiment [12] is 1.37% (inactive). Besides, the Potency result in [14] is “inactive”.
